The test is described as follows: modulators of mitochondrial supercomplex assembly, cell-based, luminescence, Hoechst nuclei count (AID 1645838).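 On all read-outs here: control cybrid cells.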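 On z-score: higher means more mitochondrial supercomplex formation.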 The conditions noted are these: Cells, luminescence/Hoechst cell count ratio, supercomplex reporter; for z-score: stronger effect = higher value; for cell count: measured here: cell number, Hoechst nuclei count; for outcome: library stock 10 mM.
[1] abbreviates: library stock concentration (final well concentration not given) 80 uM.
Setting [2] is: library stock concentration (final well concentration not given) 400 uM.
Where [3] appears, read: library stock concentration (final well concentration not given) 2 mM.
[4] abbreviates: library stock concentration (final well concentration not given) 10 mM.
Where [5] appears, read: library stock concentration (final well concentration not given) 46 uM.
The mark [6] stands for this setting: library stock concentration (final well concentration not given) 278 uM.
Where [7] appears, read: library stock concentration (final well concentration not given) 1.67 mM.

Out of some 2,000 compounds screened, about 100 (5%) were called active. No stated cut-off is given here; in the data, active means z-score above about 2; inactive means the rest. Only a selection was taken, and actives are over-represented in it overall.

As to `CN(C)C(=O)c1cc2cnc(Nc3ccc(N4CCNCC4)cn3)nc2n1C1CCCC1`, the z-score was 0.288 (inactive) under setting [1], 0.657 (inactive) under setting [2], 1.74 (inactive) under setting [3] and 2.33 (active) under setting [4]. The cell count came to 5680 under setting [1], 5400 under setting [2], 4600 under setting [3] and 3840 under setting [4].
As to `CCCCC/C=C\C/C=C\C/C=C\C/C=C\CCCCN1C(=O)C=CC1=O`, the z-score is 0.0996 (inactive) and the cell count was found to be 4710.
As for `Nc1nc2c([nH]c(=O)n2[C@H]2C[C@H](O)[C@@H](CO)O2)c(=O)[nH]1`, the z-score is -0.23 (inactive) and the cell count came to 5380.
For `O=C(Nc1ccc(N2CCOCC2)cc1)c1n[nH]c2ccccc12`, the z-score is 0.294 (inactive) under setting [1], 0.396 (inactive) under setting [2], -0.44 (inactive) under setting [3] and 0.0641 (inactive) under setting [4]. Further, the cell count was 5020 under setting [1], 4770 under setting [2], 4900 under setting [3] and 4350 under setting [4].
On to `CCCCC[C@H](O)/C=C/[C@H]1C(=O)C[C@H](O)[C@@H]1CCCCCCCO`, for which the z-score is 0.644 (inactive) and the cell count was 4950.
Consider `O=C(Nc1cccc(Nc2ncc(Br)c(NCCc3cnc[nH]3)n2)c1)N1CCCC1`, for which the outcome was “inactive; censored for cell count”. Under setting [5], the z-score was -0.139 (inactive) and the cell count came out at 5940. For the same molecule, under setting [1], the z-score was -0.647 (inactive) and the cell count was found to be 4860. Further, under setting [6], the z-score was 0.0145 (inactive) and the cell count is 6000. Besides, under setting [2], the z-score was -0.129 (inactive) and the cell count amounted to 4520. Under setting [7], the z-score is 3.24 (active) and the cell count came to 2060. For the same molecule, under setting [3], the z-score is 0.129 (inactive) and the cell count was 3760.
In the case of `O=C(O)CCC/C=C\CC1C(=O)C[C@@H](O)[C@@H]1/C=C/[C@@H](O)COc1ccccc1` (stereo partly specified), the z-score is 0.988 (inactive) and the cell count was found to be 5150.
For `CCN(CC)C(=O)CCC/C=C\C[C@@H]1[C@@H](/C=C/[C@@H](O)CCc2ccccc2)[C@H](O)C[C@@H]1O` the same measures were 0.309 (inactive) and 5000.
For `CCCCCCCC/C=C\CCCCCCCCCCCC(N)=O`, the z-score was -0.128 (inactive) and the cell count came to 5640.
Regarding `CCCCCCCCCCCCCCCCCC(=O)NCCO`, the z-score is -0.675 (inactive) and the cell count was found to be 6070.
As to `O=C(C(=O)c1ccc(Cl)cc1)c1ccc(Cl)cc1`, the z-score reads like this: under setting [5], 0.501 (inactive); under setting [6], 0.0434 (inactive); under setting [7], 0.0353 (inactive); under setting [4], -0.186 (inactive). The cell count by setting is: under setting [5], 6500; under setting [6], 6290; under setting [7], 6800; under setting [4], 6380.
On to `NC(=NCC[C@H](N)C(=O)O)NO`, for which the z-score was -0.121 (inactive) and the cell count was determined as 4620.
Turning to `CCCCC/C=C\C/C=C\C/C=C\C/C=C\CCCCNC(=O)c1ccc(O)cc1`, the z-score was -0.229 (inactive) and the cell count was determined as 5700.
Take `CCN(CC)c1ccc(C=NNC(=O)c2ccc(O)cc2)cc1`: the z-score by setting is: under setting [5], -0.275 (inactive); under setting [6], -0.201 (inactive); under setting [7], -0.4 (inactive); under setting [4], 2.2 (active). The cell count is, setting by setting: under setting [5], 6830; under setting [6], 6590; under setting [7], 6690; under setting [4], 3360.
For `CCC(=C(CC)c1ccc(O)cc1)c1ccc(O)cc1`, the z-score is, setting by setting: under setting [1], 0.303 (inactive); under setting [2], 0.161 (inactive); under setting [3], -0.198 (inactive); under setting [4], -1.11 (inactive). Besides, the cell count under setting [1] came to 5780, the cell count under setting [2] was found to be 5910, the cell count under setting [3] stood at 5930 and the cell count under setting [4] was determined as 5450.
As for `CC(OC1OCCN(Cc2n[nH]c(=O)[nH]2)C1c1ccc(F)cc1)c1cc(C(F)(F)F)cc(C(F)(F)F)c1` (stereo unspecified), the z-score is -0.483 (inactive) under setting [1], -0.157 (inactive) under setting [2], -0.324 (inactive) under setting [3] and 1.44 (inactive) under setting [4]. Further, the cell count amounted to 5120 under setting [1], 5200 under setting [2], 4790 under setting [3] and 2820 under setting [4].
Consider `CCCCCCCC/C=C\CCCCCCCC(=O)N[C@@H](CO)C(=O)O`, for which the z-score was 0.0618 (inactive) and the cell count is 5160.
Turning to `NCC(=O)Nc1ccc(-n2nc(C(F)(F)F)cc2-c2ccc3c(ccc4ccccc43)c2)cc1`, the outcome was “inactive; censored for cell count”. Under setting [1], the z-score is -0.354 (inactive) and the cell count was 6120. Under setting [2], the z-score was -0.201 (inactive) and the cell count was determined as 5230. Besides, under setting [3], the z-score was 4.63 (active) and the cell count came out at 2710.
In the case of `Cc1nnsc1C(=O)Nc1ccc(-n2nc(C(F)(F)F)cc2C(F)(F)F)cc1`, the z-score is 0.284 (inactive) and the cell count came out at 4970.
`CCCCCCCCCCCCCCC(=O)NCCO`: the z-score under setting [5] is -0.0121 (inactive), the z-score under setting [6] is 0.19 (inactive), the z-score under setting [7] is -0.219 (inactive) and the z-score under setting [4] is 0.291 (inactive). Further, the cell count by setting is: under setting [5], 6780; under setting [6], 6410; under setting [7], 7210; under setting [4], 6620.
In the case of `CC(=O)c1cccc(NC(=O)CN2CCc3cc4c(cc3C2)OCCCO4)c1`, the z-score under setting [1] was 0.0242 (inactive), the z-score under setting [2] was 0.451 (inactive), the z-score under setting [3] was -0.169 (inactive) and the z-score under setting [4] is 0.0588 (inactive). Moreover, the cell count by setting is: under setting [1], 4960; under setting [2], 4830; under setting [3], 4760; under setting [4], 4740.
As to `COc1cc2c(NC3CCN(C(C)C)CC3)nc(C3CCCCC3)nc2cc1OCCCN1CCCC1`, the z-score runs as follows: under setting [5], -0.551 (inactive); under setting [6], -0.34 (inactive); under setting [7], -0.454 (inactive); under setting [4], 0.796 (inactive). Moreover, the cell count under setting [5] was 6710, the cell count under setting [6] was determined as 5680, the cell count under setting [7] worked out at 6450 and the cell count under setting [4] is 1730.
Consider `COc1cc2nc(N3CCCN(C)CC3)nc(NC3CCN(Cc4ccccc4)CC3)c2cc1OC`, for which the z-score was -0.382 (inactive) and the cell count was found to be 5260. Under setting [5], the z-score is -0.481 (inactive) and the cell count is 6510. In addition, under setting [6], the z-score is -0.471 (inactive) and the cell count worked out at 6560. Further, under setting [7], the z-score was 0.298 (inactive) and the cell count is 5890. Under setting [4], the z-score is 10.9 (active) and the cell count came to 2180.
As for `COc1cc2c(NC3CCN(CC4CCCCC4)CC3)nc(N3CCCN(C(C)C)CC3)nc2cc1OCCCN1CCCCC1`, the outcome was “inactive; censored for cell count”. Further, under setting [1], the z-score is -0.365 (inactive) and the cell count worked out at 6230. For the same molecule, under setting [2], the z-score was -0.622 (inactive) and the cell count came to 6560. In addition, under setting [3], the z-score is 0.193 (inactive) and the cell count was 4370.

For the origin of these results see PubChem BioAssay AID1645838 (ICCB-Longwood Screening Facility, Harvard Medical School, 2021).
